Paper PMC4336329 (PLoS ONE, 2015)
The whole screen tested about 310,000 compounds, of which about 14,000 (4.5%) showed an effect of 50% or more. Effects have a minus sign here. Shown is part of a subset that was picked to be rich in strong results.

Target: human ether-à-go-go-related gene (hERG) potassium channel (human, UniProt Q12809)
Test: primary screen, population patch clamp on CHO cells stably expressing hERG; higher = less effect of the substance
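Note: peak tail current of the secondary pulse compared with the same well before compound.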

Chain of human ether-à-go-go-related gene (hERG) potassium channel (Q12809 whole entry, looked up): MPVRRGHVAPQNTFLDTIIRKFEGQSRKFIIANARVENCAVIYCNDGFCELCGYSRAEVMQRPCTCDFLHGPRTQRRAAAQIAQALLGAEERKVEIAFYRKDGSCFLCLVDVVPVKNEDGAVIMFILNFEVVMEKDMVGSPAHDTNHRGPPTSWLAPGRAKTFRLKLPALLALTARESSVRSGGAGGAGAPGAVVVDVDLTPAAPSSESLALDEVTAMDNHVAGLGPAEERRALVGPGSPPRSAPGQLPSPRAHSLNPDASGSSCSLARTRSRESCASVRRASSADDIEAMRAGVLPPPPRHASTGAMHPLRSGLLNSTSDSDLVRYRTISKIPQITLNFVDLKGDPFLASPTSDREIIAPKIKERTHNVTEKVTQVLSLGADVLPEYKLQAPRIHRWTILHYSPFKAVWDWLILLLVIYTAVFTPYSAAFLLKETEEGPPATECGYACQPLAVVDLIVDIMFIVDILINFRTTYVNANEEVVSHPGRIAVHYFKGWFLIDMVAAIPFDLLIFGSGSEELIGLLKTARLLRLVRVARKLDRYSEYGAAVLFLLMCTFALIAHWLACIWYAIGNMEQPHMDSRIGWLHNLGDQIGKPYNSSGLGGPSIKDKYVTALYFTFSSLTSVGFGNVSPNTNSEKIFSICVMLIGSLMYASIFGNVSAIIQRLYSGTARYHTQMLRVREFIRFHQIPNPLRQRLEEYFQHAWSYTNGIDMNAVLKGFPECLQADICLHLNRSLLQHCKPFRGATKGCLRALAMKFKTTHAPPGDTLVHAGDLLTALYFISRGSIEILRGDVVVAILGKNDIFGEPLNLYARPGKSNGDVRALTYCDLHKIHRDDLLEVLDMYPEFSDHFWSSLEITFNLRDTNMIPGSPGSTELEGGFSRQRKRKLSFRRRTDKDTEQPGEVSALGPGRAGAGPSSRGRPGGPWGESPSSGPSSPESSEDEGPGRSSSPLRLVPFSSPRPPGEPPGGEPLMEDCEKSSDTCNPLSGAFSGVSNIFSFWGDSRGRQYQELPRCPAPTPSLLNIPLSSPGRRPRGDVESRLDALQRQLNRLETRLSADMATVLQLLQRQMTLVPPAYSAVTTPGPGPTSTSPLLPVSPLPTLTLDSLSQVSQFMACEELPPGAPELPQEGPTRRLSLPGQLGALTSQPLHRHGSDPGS

| Structure (SMILES) | hERG current change (%, negative = inhibition) at 10uM [%] |
| --- | --- |
| Cc1ccc(C(C)C)c(OCCCNCc2cccnc2)c1.Cl | -37.5 |
| CC(C)C(OC(=O)CN1C(=O)c2ccccc2C1=O)C(=O)NC1CCCC1 (stereo not shown) | 18.7 |
| COc1ccc(NC(=S)N2CCN(C/C=C/c3ccccc3)CC2)c(OC)c1 | -64.2 |
| O=C(O)C1CCCCC1C(=O)Nc1ccccc1Cl (stereo not shown) | 15.1 |
| COc1ccc(C(=O)NCCCn2ccnc2)cc1[N+](=O)[O-] | -8.22 |
| O=C(CCCSc1nc2ccccc2[nH]1)N1CCN(c2ccccc2)CC1 | -60.2 |
| CCc1nnc(NC(=O)CSc2ccc(-c3nc4ccc(C)cc4[nH]3)cn2)s1 | 6.54 |
| CN(NS(=O)(=O)c1ccc(Br)cc1)c1nc(C(F)(F)F)nc2ccccc12 | 12.2 |
| COc1ccc2c(CC(=O)NC(Cc3ccc(Cl)cc3)C(=O)O)cc(=O)oc2c1C (stereo not shown) | 3.13 |
| CC(C)(C)c1ccc(C(=O)N2CCNC(=O)C2CC(=O)Nc2ccc(F)cc2)cc1 (stereo not shown) | 13.9 |
| CCn1ccnc1CN1CCCC(C(=O)c2cc(Cl)ccc2OC)C1 (stereo not shown) | -73.3 |
| COC(=O)c1ccc(CN(c2ccccn2)S(=O)(=O)c2ccccc2)cc1 | 14.1 |
| CSc1ccccc1C(=O)C1CCCN(Cc2ccncc2)C1 (stereo not shown) | -41.7 |
| CCn1c(SCC(=O)Nc2nncs2)nnc1-c1ccco1 | 17.2 |
| O=C(c1cccc([N+](=O)[O-])c1)N1CCN(S(=O)(=O)N2CCCCC2)CC1 | -15.2 |
| Cc1ccc(SC[C@H](C)CN2CC[C@H](NC(=O)OCc3ccccc3)CCC2=O)cc1 | -41.6 |
| N/C(=N\O)c1ccc(Oc2ccccc2Cl)c([N+](=O)[O-])c1 | -9.72 |
| CCOC(=O)C1CCCN(C(=O)c2cc(-c3ccccc3)nc3ccccc23)C1 (stereo not shown) | -9.9 |
| CCN(CC(=O)NCc1ccc(Cl)cc1)C(=O)CCC(=O)c1ccc(F)cc1 | -61.9 |
| COc1ccc(C(=O)N2CCN(c3cccc(Cl)c3)CC2)c(OC)c1 | -44.6 |
| CC(C)CNS(=O)(=O)c1ccc(CCC(=O)N2CCN(Cc3ccccc3)CC2)cc1 | -35.2 |
| Cc1cc(-c2ccc(C)c(S(=O)(=O)NCCCN3CCN(c4ccccc4)CC3)c2)on1 | -33.2 |
| Cc1cccc(C)c1NC(=O)NNC(=O)c1cc(C(C)(C)C)nn1Cc1ccccc1 | 0.818 |
| N#C/C(=C\c1cccc(OCC(=O)O)c1)c1nc2ccccc2[nH]1 | 19.6 |
| CCOc1ccccc1-c1nc(-c2ccncc2)no1 | -15.8 |
